According to PubChem BioAssay (EPA / NIEHS):
Calls of active or inactive are those of the source. The calls were made as follows: active = hit-call score of the fitted dose curve at least 0.9, where 1 is the maximum; inactive = score below 0.9.

Tests used:
[1] = read-out: Vascular cell adhesion molecule 1 (VCAM1), VCAM1 (gene 7412); assay: BSK_4H_VCAM1: BioMAP Diversity Plus: 4H Assay for Vascular cell adhesion molecule 1 (VCAM1) Biomarker Activity (AID 2283033); conditions: primary human endothelial cells (HUVEC); actives raise or lower the signal;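 as to outcome: cell-surface VCAM-1 protein measured by ELISA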
Summary of the method: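 In this human endothelial (HUVEC) system, biomarker ELISA was run 24 h after compound addition, and total protein in parallel wells was assessed by SRB at 560 nm; DMSO served as negative control.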

[2] = read-out: Interferon-gamma inducible Protein 10 (IP10), CXCL10 (gene 3627); assay: BSK_BE3C_IP10: BioMAP Diversity Plus: BE3C Assay for Interferon-gamma inducible Protein 10 (IP10) Biomarker Activity (AID 2283034); conditions: primary human bronchial epithelial cells; actives raise or lower the signal
Summary of the method: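 BE3C cells (human bronchial epithelial, primary); 24 h exposure; ELISA for IP-10; DMSO-referenced bidirectional fit.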

[3] = read-out: Monokine induced gamma interferon (MIG), CXCL9 (gene 4283); assay: BSK_BE3C_MIG: BioMAP Diversity Plus: BE3C Assay for Monokine induced gamma interferon (MIG) Biomarker Activity (AID 2283035); conditions: primary human bronchial epithelial cells; actives raise or lower the signal;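 as to outcome: MIG protein measured by ELISA in BE3C cultures after 24 h of dosing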
Summary of the method: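 hu bronchial epithelial 1° cells, 24 h cpd; MIG by ELISA; bidirectional fit, DMSO = baseline.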

[4] = read-out: Transforming growth factor beta 1 (TGFb1), TGFB1 (gene 7040); assay: BSK_BE3C_TGFb1: BioMAP Diversity Plus: BE3C Assay for Transforming growth factor beta 1 (TGFb1) Biomarker Activity (AID 2283036;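 as to outcome: TGF-b1 protein level measured by ELISA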); conditions: primary human bronchial epithelial cells; actives raise or lower the signal
Summary of the method: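 TGF-b1 measured via ELISA, 24 h after chemical dosing of human bronchial epithelial cells (BE3C). Overt cytotoxicity assessed in parallel by SRB (0.1%, TCA-fixed, 560 nm); analysis bidirectional relative to DMSO.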

[5] = read-out: Plasminogen activator inhibitor-1 (PAI1), SERPINE1 (gene 5054); assay: BSK_BE3C_PAI1: BioMAP Diversity Plus: BE3C Assay for Plasminogen activator inhibitor-1 (PAI1) Biomarker Activity (AID 2283037); conditions: primary human bronchial epithelial cells; actives raise or lower the signal
Summary of the method: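 In this multiplexed primary-cell system, bronchial epithelial cells receive test chemical and are sampled at 24 h. PAI-1 is read by ELISA, with DMSO serving as negative control for bidirectional fitting.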

[6] = read-out: urokinase plasminogen activator (uPA), PLAU (gene 5328); assay: BSK_BE3C_uPA: BioMAP Diversity Plus: BE3C Assay for urokinase plasminogen activator (uPA) Biomarker Activity (AID 2283038); conditions: primary human bronchial epithelial cells; actives raise or lower the signal;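 as to outcome: uPA protein level quantified by ELISA in cell cultures; uPA read one day after compound addition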
Summary of the method: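 Primary human bronchial epithelial cells, uPA measured by ELISA 24 h after dosing. Bidirectional change relative to DMSO; cytotoxicity checked in parallel cultures by sulforhodamine B total-protein staining.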

[7] = read-out: Urokinase-type plasminogen activator receptor (uPAR), PLAUR (gene 5329); assay: BSK_BE3C_uPAR: BioMAP Diversity Plus: BE3C Assay for Urokinase-type plasminogen activator receptor (uPAR) Biomarker Activity (AID 2283039); conditions: primary human bronchial epithelial cells; actives raise or lower the signal;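 as to outcome: uPAR protein level measured by ELISA on the cells; cells exposed to compound for one day before measurement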
Summary of the method: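 Chemically treated human bronchial epithelial cells (lung primary) are assayed for uPAR by ELISA after 24 h, with data fitted in both directions using DMSO as negative control.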

[8] = read-out: Interleukin-6 (IL6), IL6 (gene 3569); assay: BSK_CASM3C_IL6: BioMAP Diversity Plus: CASM3C Assay for Interleukin-6 (IL6) Biomarker Activity for (AID 2283040); conditions: primary human coronary artery smooth muscle cells; actives raise or lower the signal
[9] = read-out: Tissue plasminogen activator (tPA), PLAT (gene 5327); assay: BSK_BE3C_tPA: BioMAP Diversity Plus: BE3C Assay for Tissue plasminogen activator (tPA) Biomarker Activity (AID 2283041); conditions: primary human bronchial epithelial cells; actives raise or lower the signal;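 as to outcome: tPA level quantified by ELISA one day after compound addition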
Summary of the method: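 Using human lung primary bronchial epithelial cells, tPA was measured by ELISA 24 h after dosing; data fitted relative to DMSO.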

[10] = read-out: Interleukin-8 (IL8), CXCL8 (gene 3576); assay: BSK_CASM3C_IL8: BioMAP Diversity Plus: CASM3C Assay for Interleukin-8 (IL8) Biomarker Activity (AID 2283042); conditions: primary human coronary artery smooth muscle cells; actives raise or lower the signal;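 also: IL-8 protein level quantified by ELISA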

Compound	AC50 [1]	AC50 [2]	outcome [3]	outcome [4]	AC50 [5]	AC50 [6]	AC50 [7]	AC50 [8]	outcome [9]	AC50 [10]	outcome [1]	outcome [2]	outcome [5]	outcome [6]	outcome [7]	outcome [8]	outcome [10]	AC50 [3]	AC50 [4]	AC50 [9]
CCN(CC)CCNc1ccc(CNC=O)c2sc3ccc(OC)cc3c(=O)c12	30.7 µM (active)	14.3 µM (active)	inactive	inactive	1.61 µM (active)	20 µM (active)	12.9 µM (active)	20 µM (active)	inactive	35.6 µM (active)	–	–	–	–	–	–	–	–	–	–
CCC(C)(C)C1CCC(O)CC1 (stereo not given)	–	–	inactive	inactive	–	–	–	–	inactive	–	inactive	inactive	inactive	inactive	inactive	inactive	inactive	–	–	–
CC(C)(C)c1cc(C(C)(C)C)c(O)c(C(C)(C)C)c1	–	–	inactive	inactive	–	5.06 µM (active)	–	–	inactive	–	inactive	inactive	inactive	–	inactive	inactive	inactive	–	–	–
CCCCCCCCCCCCCCCS(=O)(=O)Oc1ccccc1	–	–	inactive	inactive	–	–	–	–	inactive	–	inactive	inactive	inactive	inactive	inactive	inactive	inactive	–	–	–
COC(=O)CCCCC(=O)OC	–	–	inactive	inactive	–	–	–	–	inactive	–	inactive	inactive	inactive	inactive	inactive	inactive	inactive	–	–	–
CC(C)CCCCCCOC(=O)CCCCC(=O)OCCCCCCC(C)C	–	–	inactive	inactive	–	–	–	–	inactive	–	inactive	inactive	inactive	inactive	inactive	inactive	inactive	–	–	–
CCCOc1sc(C(=O)N2CCC(c3cc(CN)ccc3F)CC2)c(C)c1Br	8.01 µM (active)	9.51 µM (active)	–	–	9.91 µM (active)	5.88 µM (active)	7.36 µM (active)	27.4 µM (active)	–	15.4 µM (active)	–	–	–	–	–	–	–	10.2 µM (active)	6.71 µM (active)	5.19 µM (active)
CC[C@H](c1ccc(O)cc1)[C@@H](CC)c1ccc(O)cc1	30.7 µM (active)	20.1 µM (active)	–	–	22.9 µM (active)	37.2 µM (active)	37.8 µM (active)	–	–	–	–	–	–	–	–	inactive	inactive	34.5 µM (active)	27.9 µM (active)	27.5 µM (active)
CCCCC(CC)COC(=O)CCCCC(=O)OCC(CC)CCCC (stereo not given)	–	–	inactive	inactive	–	–	–	–	inactive	–	inactive	inactive	inactive	inactive	inactive	inactive	inactive	–	–	–
Oc1cc2ccccc2c2ccccc12	8.16 µM (active)	13 µM (active)	–	–	24.9 µM (active)	13.9 µM (active)	27.6 µM (active)	8.56 µM (active)	–	10.6 µM (active)	–	–	–	–	–	–	–	28.8 µM (active)	13.9 µM (active)	14.7 µM (active)
CCCCOCCO	–	–	inactive	inactive	–	–	–	–	inactive	–	inactive	inactive	inactive	inactive	inactive	inactive	inactive	–	–	–
CC#C[C@]1(O)CC[C@H]2[C@@H]3CCC4=CC(=O)CCC4=C3[C@@H](c3ccc(N(C)C)cc3)C[C@@]21C	26.4 µM (active)	36.7 µM (active)	inactive	inactive	12.9 µM (active)	34.7 µM (active)	33.7 µM (active)	–	–	5.69 µM (active)	–	–	–	–	–	inactive	–	–	–	19.4 µM (active)
OCCC(F)(F)C(F)(F)C(F)(F)C(F)(F)C(F)(F)C(F)(F)F	–	–	inactive	inactive	–	–	–	–	inactive	–	inactive	inactive	inactive	inactive	inactive	inactive	inactive	–	–	–
ClC1=C(Cl)C(Cl)(Cl)C(Cl)=C1Cl	6.5 µM (active)	6.61 µM (active)	–	–	5.25 µM (active)	7.28 µM (active)	8.37 µM (active)	5.48 µM (active)	–	9.09 µM (active)	–	–	–	–	–	–	–	10.1 µM (active)	5.53 µM (active)	6.77 µM (active)
CCCCCCC(=O)O	–	–	inactive	inactive	–	–	–	–	inactive	–	inactive	inactive	inactive	inactive	inactive	inactive	inactive	–	–	–
Cc1cc(C)c(O)c(C)c1	–	–	inactive	inactive	–	–	–	–	inactive	–	inactive	inactive	inactive	inactive	inactive	inactive	inactive	–	–	–
